Data from PubChem BioAssay (NCI).
About 79,000 compounds went through this panel and 15% of them were active in at least one assay; those are over-represented in the sample as a whole. Activity calls are given as the source filed them. Cut-off read from the data, not from the text of the source: active = growth inhibition above about 70%; inactive = the rest.

Assay: NCI Yeast Anticancer Drug Screen. Data for the wt2 strain (AID 169);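 note: 0% = growth of vehicle-treated yeast cultures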
Settings: S. cerevisiae wt2 strain growth inhibition, stronger effect = higher value
Method: Growth inhibition of yeast strains with defined genetic alterations is measured as a screen for potential anti-cancer activity. Selected strains with alterations in DNA damage repair or cell cycle control were exposed to compounds and growth inhibition was measured relative to vehicle treated controls. The strain used in this assay is wt2

Measured: growth inhibition

Oc1c(Br)cc(Br)cc1C1CCCCC1
inactive: at 1.2 µM -23% | at 3.7 µM -22% | at 11.0 µM -15%
active: at 33.0 µM 91% | at 100.0 µM 96%

CN(C)c1ccc(Sc2ccc3nc(N)nc(N)c3c2)cc1
inactive: at 1.2 µM -4% | at 3.7 µM -1% | at 11.0 µM 9% | at 33.0 µM 7% | at 100.0 µM 1%

O=C(Nc1ccccc1)C(=O)C(C(=O)c1ccccc1)C(c1ccccc1)c1ccccc1 (stereo not given)
inactive: at 1.2 µM 1% | at 3.7 µM 2% | at 11.0 µM 2% | at 33.0 µM 12% | at 100.0 µM 43%

FC(F)(F)c1cc(NC(=S)N2c3ccccc3-n3cccc3C2c2cccnc2)cc(C(F)(F)F)c1 (stereo not given)
inactive: at 1.2 µM -2% | at 3.7 µM -3% | at 11.0 µM -2% | at 33.0 µM -1% | at 100.0 µM 2%

COC(=O)c1ccc(NCC2=CC(=O)C=CC2=O)cc1O
active: at 11.0 µM 94% | at 33.0 µM 97% | at 100.0 µM 92%
inactive: at 1.2 µM 20% | at 3.7 µM 56%

COc1ccc(Br)c(C(=O)Sc2nnnn2-c2cccc(Cl)c2)c1
inactive: at 1.2 µM -11% | at 3.7 µM -15% | at 11.0 µM -35% | at 33.0 µM -8%
active: at 100.0 µM 93%

N#CC(C(=O)Nc1ccccc1)C1=C(Cl)C(=O)c2ccccc2C1=O (stereo not given)
inactive: at 1.2 µM -3% | at 3.7 µM 26%
active: at 11.0 µM 95% | at 33.0 µM 97% | at 100.0 µM 95%

CCN(CC)C(=S)N/N=C(/C)c1cccc(/C(C)=N\NC(=S)N(CC)CC)n1
active: at 100.0 µM 89%
inactive: at 1.2 µM 12% | at 3.7 µM 4% | at 11.0 µM 10% | at 33.0 µM 64%
